These compounds were tested on Wnt5a (protein binding on small-molecule microarray) (assay: Wnt5a binders on small-molecule microarray, primary screen, biophysical, 635/667 nm fluorescence (AID 1142;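 note: fluorescence read at 667 nm with signal to noise per printed feature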)). Settings: 635 nm fluorescence, higher = more signal.
`CCCCC(CC)C(O)C1C=CC2C(=O)N(c3ccccc3)C(=O)C2N1Nc1ccc(C#N)cc1` (stereo not given) was tested, and the composite z-score was 0.648.
Work on `NC(=O)[C@H]1[C@@H]2C(=O)O[C@@H](c3ccccc3)[C@@H](c3ccccc3)N2[C@@H](c2ccc(OCCO)cc2)[C@]12C(=O)Nc1ccc(C#CCCO)cc12` yielded a composite z-score of 0.262.
`CCC1=C2CN(Cc3ccccc3)[C@@H](C(=O)Cc3ccccc3)C2C=CCC1` (stereo not given in full) showed a composite z-score of -0.245.
For `[N-]=[N+]=Nc1ccccc1C[C@]1(C(=O)NCC(O)CO)COC(c2ccc(OCCCO)cc2)=N1` (stereo not given in full), the composite z-score was 0.123.
With `CCCC=C(CCC)[C@@H](NP(=O)(c1ccccc1)c1ccccc1)c1ccc(-c2ccccc2)cc1` the composite z-score was 0.363.
`CCOC(=O)C[C@H]1[C@H](OC(=O)c2ccc(C(=O)c3ccccc3)cc2)[C@@H](NC(=O)c2ccc(-c3ccccc3)cc2)c2cc(OCCCO)ccc2N1C(=O)Cc1ccc(OC)cc1` gave a composite z-score of 0.0266.
`CO[C@H]1O[C@H](CO)[C@@H](OC(=O)CCc2ccccc2)[C@@H]2OC(=O)[C@@H](Cc3ccccc3)C/C=C/C[C@H](Cc3ccccc3)C(=O)O[C@@H]12` showed a composite z-score of 0.411.
Work on `CCOC(=O)C1=C[C@@H](c2ccccc2)N(S(=O)(=O)c2ccc(C)cc2)[C@H]1c1ccc(OC)cc1` yielded a composite z-score of 0.943.
For `[N-]=[N+]=Nc1ccccc1C[C@]1(C(=O)NCCN2CCOCC2)COC(c2ccc(OCCCO)cc2)=N1`, the composite z-score was 0.898.
`COc1ccc([Si](C)(C)[C@H]2[C@H](CC(=O)N3Cc4ccccc4C[C@H]3CO)O[C@@]3(C(=O)N(Cc4ccc(N5CCOC5=O)cc4)c4ccccc43)[C@@H]2C)cc1` showed a composite z-score of -0.0993.

Source: PubChem BioAssay
